# Source: PubChem BioAssay
# KCNQ2 inh – rat KCNQ2 potassium channel inhibitors, primary screen, cell-based, CHO-K1, FluxOR thallium flux, B-score | Potassium voltage-gated channel subfamily KQT member 2 (Rattus norvegicus), O88943 | 20 min; stronger effect = lower value | AID 2156, 2009 | actives 1.1% (n = 310,000) | B-score at 10 µM;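 active means fluorescence ratio B-score at most minus 3 library SDs, with starting brightness B-score within 2 library SDs, cut at about -5.5 in these data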
# Target sequence (O88943 whole entry, looked up): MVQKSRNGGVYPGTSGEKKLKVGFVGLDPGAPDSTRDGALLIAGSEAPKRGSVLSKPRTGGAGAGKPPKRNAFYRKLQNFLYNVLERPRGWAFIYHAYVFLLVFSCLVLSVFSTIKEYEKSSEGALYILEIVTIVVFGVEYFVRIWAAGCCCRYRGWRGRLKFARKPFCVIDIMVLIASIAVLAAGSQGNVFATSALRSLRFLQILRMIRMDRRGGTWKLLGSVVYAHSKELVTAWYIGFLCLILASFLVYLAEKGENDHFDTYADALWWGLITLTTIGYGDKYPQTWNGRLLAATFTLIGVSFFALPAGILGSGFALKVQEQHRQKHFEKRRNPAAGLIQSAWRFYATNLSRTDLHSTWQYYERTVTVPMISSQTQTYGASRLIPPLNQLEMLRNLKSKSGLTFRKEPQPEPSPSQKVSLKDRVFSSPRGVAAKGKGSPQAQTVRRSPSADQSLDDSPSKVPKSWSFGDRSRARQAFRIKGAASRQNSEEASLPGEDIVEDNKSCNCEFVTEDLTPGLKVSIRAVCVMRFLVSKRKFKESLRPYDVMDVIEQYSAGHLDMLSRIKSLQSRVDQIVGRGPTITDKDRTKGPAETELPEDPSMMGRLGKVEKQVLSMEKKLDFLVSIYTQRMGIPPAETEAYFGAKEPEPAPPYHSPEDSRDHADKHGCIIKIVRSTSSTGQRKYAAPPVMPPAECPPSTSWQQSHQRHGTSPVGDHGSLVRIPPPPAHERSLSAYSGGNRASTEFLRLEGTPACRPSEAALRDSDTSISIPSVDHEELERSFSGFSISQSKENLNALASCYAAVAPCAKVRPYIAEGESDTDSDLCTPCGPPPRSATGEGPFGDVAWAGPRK
# KCNQ2 pot – potentiators of rat KCNQ2 potassium channel; CHO-K1 KCNQ2, FluxOR thallium flux fluorescence; stronger effect = higher value; AID 2239, 2010; actives 0.54% (n = 310,000); B-score at 10 µM;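 active means fluorescence ratio B-score at least 3 SD of library B-scores, with initial fluorescence B-score within 3 of them, cut at about 5.3 in these data; same plate scores as AID 2156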;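 further: B-score of peak minus minimum over baseline fluorescence ratio after K+ and Tl+ stimulus; positive B-score means potentiation of KCNQ2 with more thallium influx and brighter signal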
# Hits are given with their value; n = inactive; x = not tested or not shown. An excerpt weighted towards active compounds, which were near 1.6% of everything screened.
SMILES,KCNQ2 inh,KCNQ2 pot
O=C(c1cnn2c(C(F)(F)F)cc(-c3ccc(F)cc3)nc12)N1CCc2ccccc2C1,-6.27,n
O=C(O)Cn1c(=O)c2c3c(sc2n(Cc2ccc(Cl)cc2Cl)c1=O)CCCC3,n,x
Cc1cccc(OCc2nnc(SCC(=O)N(C(C)C)C(C)C)n2Cc2ccco2)c1C,-7.7,n
Cc1cccc(-n2ncc3c2CCCC3NC(=O)C2(C(N)=O)CC2)c1C (centres undefined),n,n
CCCNC(=O)COC(=O)/C(C#N)=C/c1cc(C)n(CCC)c1C,n,x
CCOc1cc(/C=N/Nc2nc(N3CCCC3)nc(N3CCCC3)n2)ccc1O,-8.3,n
O=C(/C=C/c1ccc([N+](=O)[O-])cc1)NCCSc1ccccc1,n,n
CC(C)Cc1nnc(NC(=O)CSc2nc(O)c(-c3ccccc3)c(=O)[nH]2)s1,n,n
COc1cc(C(=O)Nc2ccc(S(=O)(=O)Nc3nccc(C)n3)cc2)c([N+](=O)[O-])cc1OC,n,n
COc1ccc2ncc(S(=O)(=O)c3ccccc3)c(N3CCN(c4ccccc4)CC3)c2c1,n,x
C[C@@H]1C=C(C(=O)N2CCN(Cc3ccccc3)CC2)O[C@H](OCc2ccc(CO)cc2)C1,n,x
COC(=O)c1ccc(NC(=O)CN2CCN(S(=O)(=O)c3ccc(Br)cc3)CC2)cc1,n,x
O=C(O)c1ccc(N=Nc2c(O)[nH]c3ccc(Br)cc23)cc1,n,n
Cc1noc(C)c1S(=O)(=O)N(CC(=O)NC1CCC(C)CC1)c1ccc(C(C)C)cc1 (centres undefined),-7.1,n
CN(C)c1nc(NCc2ccccc2)nc(SCC(=O)Nc2ccccc2)n1,n,n
COc1ccc(Cc2nnc(SCC(=O)Nc3cc(Cl)ccc3C)[nH]c2=O)cc1,n,n
Cc1c(CCOC(=O)c2ccccc2)sc[n+]1Cc1ccccc1,n,x
O=C(CSc1nnc(CNC(=O)c2c(F)cccc2F)o1)NCc1ccco1,n,n
CCOc1ccccc1NC(=O)C(OC(=O)c1ccc(CC)cc1)c1ccccc1 (centres undefined),-6.43,n
C/C(=C\C(=O)c1ccccc1)Nc1ccc(Cl)c(Br)c1,n,n
Cc1cc(C)c(C(=O)NC2CCCc3c2cnn3-c2cccc(C)c2C)o1 (centres undefined),-6.62,n
CC1CCCCN1C(=O)CN1CCC(c2nc3ccc(Cl)cc3[nH]2)CC1 (centres undefined),n,x
CC[C@H]1CC2CN3CCc4c([nH]c5c([C@H]6C[C@H]7[C@H](CC)CN(C)[C@@H](Cc8c6[nH]c6ccccc86)[C@H]7C(=O)OC)c(OC)ccc45)C(C(=O)OC)(C2)C13,-7.51,n
Cc1nc(N2CCN(c3ccccn3)CC2)c2c(C)c(C(=O)Nc3c(C)cc(Br)cc3C)sc2n1,-7.91,n
COc1ccc(CC(=O)Nc2cccc(-c3nnc(-c4cccc(C)c4)o3)c2)cc1OC,-7,n
SMILES,KCNQ2 inh,KCNQ2 pot
Cc1ccc2c(c1)N(C(=O)CCC(=O)N1CCN(c3cccc(C)c3C)CC1)CCO2,-5.68,n
O=C(NCC1CCCO1)c1cccc2ccccc12 (centres undefined),n,n
Cn1c(=O)c([N+](=O)[O-])c(-n2ccnc2)c2ccccc21,-6,n
Cc1ccc(C(=O)NCCOC23CC4CC(CC(C4)C2)C3)cc1,-6.03,n
O=S(=O)(c1cccc(F)c1)N1CCc2sccc2C1c1ccc(OC(F)(F)F)cc1 (centres undefined),-5.9,n
CCN(CC(=O)Nc1ccc(NC(C)=O)cc1)C(=O)C1COc2ccccc2O1 (centres undefined),n,n
CCC(NC(=O)N(Cc1ccccc1)Cc1ccc2c(c1)OCO2)(C(F)(F)F)C(F)(F)F,-8.1,n
Cc1cccc2c(CC(=O)Nc3ccccc3)noc12,n,n
CC1CCN(C(=O)CCC(=O)N2CC(C)Oc3ccccc32)CC1 (centres undefined),n,x
Cc1ccc(C)c(NS(=O)(=O)c2cc(C(=O)Nc3ccccc3-c3ccccc3)ccc2Cl)c1,-7.1,n
COc1cccc(NC(=O)N(C2CCCCC2)C(C)c2cccs2)c1 (centres undefined),-5.7,n
O=C1CSC(c2ccc(F)c(F)c2)N1c1ccccc1F (centres undefined),n,n
COc1ccccc1NC(=O)N(Cc1ccco1)Cc1cc2ccc(C)c(C)c2[nH]c1=O,n,x
Cc1noc(C)c1CSCC(=O)Nc1cc(Cl)ccc1N1CCCCC1,n,x
CN(Cc1ccccc1)C(=O)CCn1c(=O)oc2ccccc21,n,n
O=C(O)c1ccccc1NC(=O)C1CCN(S(=O)(=O)c2cccc3nsnc23)CC1,n,n
O=C(O)c1ccc(N=Nc2c(-c3ccccc3)[nH]oc2=O)cc1,n,n
Oc1ccccc1C1=NN(c2ccccc2)C(c2ccc(F)cc2)C1 (centres undefined),n,n
CCOC(=O)c1cc2c(=O)n3ccccc3nc2n(Cc2ccco2)c1=NC(=O)c1ccccc1OCC,n,x
Cc1nc2ccccc2nc1N1CCC(C)CC1,n,n
COC(=O)c1ccc(Oc2ccc(C(F)(F)F)cn2)cc1,n,n
Nc1nc(SCC(=O)Nc2cccc(Oc3ccccc3)c2)n[nH]1,n,6.4
CC1(O)c2ccccc2C(=O)N1Cc1ccccc1 (centres undefined),n,n
O=C(NCc1ccc2c(c1)OCO2)c1cccc(S(=O)(=O)N2CCCC2)c1,n,x
Cc1c(CCOC(=O)C23CC4(C)CC(C)(CC(C)(C4)C2)C3)sc[n+]1CC(=O)c1ccccc1,n,x
SMILES,KCNQ2 inh,KCNQ2 pot
CC(CCCC(C)(C)O)NCc1cn[nH]c1-c1ccc2c(c1)OCO2 (centres undefined),n,n
CC(=O)Nc1ccc(N2C(C(C)=O)=NN(c3ccccc3)C2c2cccs2)cc1 (centres undefined),n,n
CCOC(=O)C1C(c2ccc(C(=O)O)cc2)NC(=O)NC1(O)C(F)(F)F (centres undefined),n,x
O=S(=O)(NNc1ccc(F)cc1F)c1cccc(Cl)c1,n,n
OC(CC#CCN1CCCC1)(c1ccccc1)c1ccccc1,n,x
CC(=O)Nc1ccc(N/C=C/C(=O)C(C)(C)C)cc1,n,x
Cc1cccc(OC(=O)Cn2c(C(F)(F)F)nc3ccccc32)c1,n,n
COc1ccc(C2(c3ccc(O)cc3O)CC(c3ccccc3Cl)NC(=S)N2)cc1 (centres undefined),n,6.1
COc1cc(C(=O)NCC(=O)NCC2COc3ccccc3O2)cc(OC)c1OC (centres undefined),n,n
COc1ccccc1C(=O)NNC1=C(C(=O)C(F)(F)F)CCC1,n,n
O=c1c(-c2cccc([N+](=O)[O-])c2)[n+]([O-])c2ccccc2n1O,n,n
CCOCCCN(C(=O)CNC(=O)c1ccco1)C(C(=O)NC1CCCC1)c1cccc(OC)c1 (centres undefined),n,n
COc1ccc(C(O)(C2CCCCC2)C(CN2CCOCC2)c2ccccc2)cc1 (centres undefined),n,x
Cc1cc(C)c(OCC(=O)N(Cc2ccc(N(C)C)cc2)C2CCS(=O)(=O)C2)c(C)c1 (centres undefined),n,x
Cc1ccc(C(=O)Nc2ccccc2-c2ccccc2)cc1S(=O)(=O)Nc1cccc(C)c1C,-7.88,n
c1ccc2c(NCC3CCCO3)nc(N3CCCCC3)nc2c1 (centres undefined),n,n
CCN(CC(=O)NCc1ccc(Cl)cc1)C(=O)c1cccc(S(=O)(=O)Nc2ccc(OC)cc2)c1,n,n
O=C(Cn1nnc(-c2cccc(C(F)(F)F)c2)n1)N1CCCCCC1,n,12
Cc1c(Cl)cccc1NCC(=O)Nc1ccc(Cl)cc1F,-6.76,n
